High-throughput results: PubChem BioAssay, National Center for Advancing Translational Sciences (NCATS)
SKOV3 invasion = blocks SKOV3ip1 adhesion and invasion in omental model; SKOV3ip1-GFP adhesion/invasion on 3D omental model, fluorescence; AID 1963576; hit rate 0.1% among 46,000; Potency, µM (series often up to 45.8 µM), hits mostly inhibitors; also: nearly all actives have a fitted effect of over 65% in size
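Adhesion/invasion was scored as fixed GFP-labeled SKOV3ip1 cell counts (488/509 nm), normalized to DMSO and tomatine controls. Cancer cells in serum-free medium, with four compound doses (0.36-46 umol/L), sat 2 hr at RT then 16 hr at 37 C on a 48 hr fibroblast/mesothelial/ECM culture.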
DRV1 agonist = GPR32 (DRV1) agonism, beta-arrestin recruitment | O75388 | CHO-K1 GPR32 beta-arrestin PathHunter luminescence, 90 min; zero percent set by DMSO-only wells | activation, % at 76.9 µM | AID 1346428 | hit rate 2.5% among 48,000;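 active = activation of at least 60% and not above a set upper limit, about 1 call in 100 departs from these limits; inconclusive = activation of 40% to 60%, or above that upper limit; inactive = activation under 40%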
Target sequence (O75388 whole entry, looked up): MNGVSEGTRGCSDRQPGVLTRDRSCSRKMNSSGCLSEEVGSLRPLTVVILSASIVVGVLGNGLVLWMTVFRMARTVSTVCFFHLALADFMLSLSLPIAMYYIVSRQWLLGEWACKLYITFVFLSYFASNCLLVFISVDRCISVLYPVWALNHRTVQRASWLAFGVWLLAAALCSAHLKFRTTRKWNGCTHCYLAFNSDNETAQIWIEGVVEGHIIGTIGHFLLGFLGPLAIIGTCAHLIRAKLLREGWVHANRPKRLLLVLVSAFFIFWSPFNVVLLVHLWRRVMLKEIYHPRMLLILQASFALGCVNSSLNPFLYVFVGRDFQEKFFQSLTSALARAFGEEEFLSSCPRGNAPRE
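Luminescent readout of beta-Gal complementation quantifies ligand-induced beta-arrestin association with GPR32 in CHO-K1 cells; 90 min compound incubation at 37 °C, detection 1 h at room temperature.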
HTT prom inh = inhibits huntingtin promoter activity. HEK293 HTT promoter firefly luciferase reporter, 24 h. hit rate 0.93% among 48,000. Potency, µM (series often up to 57.5 µM), actives largely listed as inhibitors; also: nearly all actives have a fitted effect of over 50% in size
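Firefly luciferase readout (Dual-Glo, 10 min RT) after 24 h, 37 °C compound exposure (final up to 57.5 uM) of HEK293 reporter cells cultured 24 h beforehand; PTC124 at 50 uM final as control inhibitor; activity scaled vehicle 0%, zero RLU -100%.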
HTT-AS act = HTT-AS promoter activation. HEK293 HTT-AS promoter firefly luciferase reporter, 24 h; response scale: percent change from vehicle, -100% = no light. Potency, µM (doses to about 57.5 µM), actives largely listed as activators. hit rate 0.24% among 48,000. AID 1508624; also: nearly all actives have a fitted effect of over 55% in size
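Quantitative HTS used concentration series of up to 57.5 uM final on HEK293 luciferase reporter cells, 24 h at 37 degrees C. Readout was Dual-Glo firefly luminescence.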
NTMT1 inhibitor = NTMT1 methyltransferase inhibition. Q9BV86. NTMT1 MTase-Glo SAH luminescence, purified enzyme. Potency, µM (titrated, usually from 114 µM), usual class: inhibitors. hit rate 2.5% among 59,000; also: nearly all actives have a fitted effect of over 65% in size
Numbers stand for hits; i = inactive; ? = inconclusive; nt = no result shown; ! = not confirmed by another sample; [ ] = remark or other dose. Most compounds without a hit are left out; they make up all but 4.5% or so of the library. Unless noted, calls follow the shape of the dose curve; as a rule, active = well fitted curve in the direction sought with a large enough effect; inconclusive = small, poorly fitted or top-dose-only effect, or another doubt; inactive = no such curve, though single readings can be large; an effect the other way counts as inactive or inconclusive.

SMILES	SKOV3 invasion	DRV1 agonist	HTT prom inh	HTT-AS act	NTMT1 inhibitor
NC(N)=NN=C(/C=C/c1ccc([N+](=O)[O-])o1)/C=C/c1ccc([N+](=O)[O-])o1	nt	i	?	i	40µM
O=C(N/N=C/c1ccc(O)c(O)c1)c1cc2ccccc2cc1O	nt	nt	nt	nt	i[12.6 µM]
COc1ccc(Nc2ncnc3c2nc2n3CCCCC2)cc1	i	77	i	?	i
Cc1ccc(Cn2c(C)c3cnn(CC(=O)N4CCN(c5ccc(F)cc5)CC4)c(=O)c3c2C)cc1	i	i	14µM	i	?
O=C(Nc1ccc(Br)cc1)c1cccc(C(=O)Nc2ccc(Br)cc2)c1	i	71	i	i	i
Cc1ccccc1Cn1c(=O)n(CC2CCC(C(=O)N3CCOCC3)CC2)c(=O)c2sccc21 (stereo not given)	i	i	i	i	i
CCCc1cc(=O)[nH]c(Nc2cc(Cl)cc(Cl)c2)n1	i	99	nt	nt	nt
Cc1oc2ncnc(N3CCCCC3)c2c1C(=O)Nc1cccc(Cl)c1C	i	i	i	i	89µM
COc1ccc(NC(=O)c2cccnc2C)cc1S(=O)(=O)Nc1ccc(Br)cc1	nt	nt	nt	nt	i
COc1cccc(CNc2ccc(S(=O)(=O)Nc3ccc4ccccc4c3)cc2)c1O	nt	nt	nt	nt	i
COc1ccccc1C(=O)N1CCC(c2noc(-c3ccc(S(=O)(=O)N4CCCC4)cc3)n2)CC1	i	i	25.1µM	i	i
CCOC(=O)c1[nH]c(C)c(C(=O)NCc2cccc(OC)c2)c1C	i	61.0	i	i	i
CCSc1ncc(Cl)c(C(=O)N2CCN(c3ccc(OC)cc3)CC2)n1	i	i	?	i	i
NC(=O)NN=Cc1ccc([N+](=O)[O-])o1	i	nt	i	i	i
N#C/C(=C\c1ccc(O)c(O)c1)C(=O)NCCCNC(=O)/C(C#N)=C/c1ccc(O)c(O)c1	nt	i	nt	nt	1.26µM
CCOC(=O)C1CCCN(C(=O)Cn2c(=O)cc(C)c3c(C)nn(C)c32)C1 (stereo not given)	i	81	?	i	i
Cc1ccccc1NC(=O)CN1C(=O)C2(SCC(=O)N2c2ccc(F)cc2)c2ccccc21 (stereo not given)	i	i	i	i	i
O=C(Cc1ccc(Cl)c(Cl)c1)Nc1ccc([S+](=O)([O-])Nc2ccc([N+](=O)[O-])cc2)cc1	nt	nt	nt	nt	i
Cn1c(=O)c2c(nc(NCCc3ccccc3)n2Cc2ccc(Cl)cc2)n(C)c1=O	i	73	?	i	i
Cc1ccc(S(=O)(=O)Nc2ccc(Br)cc2C(=O)Nc2nc(-c3ccccc3)cs2)cc1	nt	nt	nt	nt	i
Cc1ccc(S(=O)(=O)c2nnn3c2nc(NCc2ccccc2)c2sccc23)cc1	i	i	i	i	i
CCCCN(CCN(CCCC)C(=O)N1CCOCC1)C(=O)N1CCOCC1	nt	i	i	i	i
c1cc(-c2cnn3cc(-c4ccc(OCCN5CCCCC5)cc4)cnc23)ccn1	i	nt	i	i	34µM!
Cc1nnc(NC(=O)c2ccccc2)s1	i	i	i	?	i
Cc1cccc(C)c1NC(=O)Cn1c(=O)n(Cc2ccc(C(=O)NCc3ccco3)cc2)c(=O)c2sccc21	i	i	i	i	?
SMILES	SKOV3 invasion	DRV1 agonist	HTT prom inh	HTT-AS act	NTMT1 inhibitor
CCOc1ccc(CNC(=O)c2ccc(Sc3ccc(Cl)cc3)c(NC(C)=O)c2)cc1OC	i	i	?	i	89µM
CC1CCN(c2nc3ccc(C(=O)NC(C)C)cc3s2)CC1	i	?	i	?	?
Nc1cccc(-c2cc3c(Oc4cccc(O)c4)ncnc3[nH]2)c1	?	nt	?	i	22µM!
CC1=NN(c2ccc(C(=O)O)cc2)C(=O)/C1=C/c1ccc(-c2cc(C)c(C)cc2[N+](=O)[O-])o1	nt	nt	nt	nt	50µM
O[Si](CCCN1CCCCC1)(c1ccc(F)cc1)C1CCCCC1 (stereo not given)	nt	i	nt	nt	nt
Cc1ccc2oc(-c3ccc(C)c(NC(=O)c4ccc5c(c4)OCCO5)c3)nc2c1	i	i	i	i	i
CCOC(=O)c1scc(-c2ccccc2)c1S(=O)(=O)N1CCN(c2ccc(Cl)cc2)CC1	i	i	i	i	?
CCn1c(SCc2ccccc2)nnc1-c1nonc1NC(C)=O	i	i	?	i	i
O=S(=O)(Nc1ccc(OC(F)(F)F)cc1)c1ccc(N2CCCCS2(=O)=O)cc1	i	i	?	i	i
